Compound activity as filed in PubChem.
The sample as a whole holds a higher share of hits than the screen did.
PTK2B oligo ant: blocks oligomerization of human Pyk2 in cells. Q14289. Q293 cells, Pyk2 FERM NanoBiT luminescence; stronger effect = lower value. z-score (the deposit names both 25 µM and 10 µM). actives 0.83% (n = 99,000). AID 1347419;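 active = Z-score of -3 or lower, scaled per plate to the spread of control and sample wells; inactive = z-score above -3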;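 also: negative z-score means lost luminescence so less FERM oligomerization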
hDAT+cocaine: human DAT dopamine uptake with cocaine, either direction. actives 1.3% (n = 110,000). B-score at 10 µM. LLC-PK1 hDAT cells, [14C]-dopamine uptake with cocaine IC80; actives deviate in either direction;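 active = Z score or B-score, a plate-position-corrected score, falls beyond the plate's 99.7% confidence bounds, in either direction; inactive = both scores lie inside the 99.7% bounds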
FAK blocker: FAK (human) kinase inhibition. Q05397. biochemical FAK kinase activity assay. inhibition, %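 (tested at 7 µM)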. actives 0.84% (n = 97,000). AID 727; in the data active = inhibition above about 19%
Target sequence (Q05397 whole entry, looked up): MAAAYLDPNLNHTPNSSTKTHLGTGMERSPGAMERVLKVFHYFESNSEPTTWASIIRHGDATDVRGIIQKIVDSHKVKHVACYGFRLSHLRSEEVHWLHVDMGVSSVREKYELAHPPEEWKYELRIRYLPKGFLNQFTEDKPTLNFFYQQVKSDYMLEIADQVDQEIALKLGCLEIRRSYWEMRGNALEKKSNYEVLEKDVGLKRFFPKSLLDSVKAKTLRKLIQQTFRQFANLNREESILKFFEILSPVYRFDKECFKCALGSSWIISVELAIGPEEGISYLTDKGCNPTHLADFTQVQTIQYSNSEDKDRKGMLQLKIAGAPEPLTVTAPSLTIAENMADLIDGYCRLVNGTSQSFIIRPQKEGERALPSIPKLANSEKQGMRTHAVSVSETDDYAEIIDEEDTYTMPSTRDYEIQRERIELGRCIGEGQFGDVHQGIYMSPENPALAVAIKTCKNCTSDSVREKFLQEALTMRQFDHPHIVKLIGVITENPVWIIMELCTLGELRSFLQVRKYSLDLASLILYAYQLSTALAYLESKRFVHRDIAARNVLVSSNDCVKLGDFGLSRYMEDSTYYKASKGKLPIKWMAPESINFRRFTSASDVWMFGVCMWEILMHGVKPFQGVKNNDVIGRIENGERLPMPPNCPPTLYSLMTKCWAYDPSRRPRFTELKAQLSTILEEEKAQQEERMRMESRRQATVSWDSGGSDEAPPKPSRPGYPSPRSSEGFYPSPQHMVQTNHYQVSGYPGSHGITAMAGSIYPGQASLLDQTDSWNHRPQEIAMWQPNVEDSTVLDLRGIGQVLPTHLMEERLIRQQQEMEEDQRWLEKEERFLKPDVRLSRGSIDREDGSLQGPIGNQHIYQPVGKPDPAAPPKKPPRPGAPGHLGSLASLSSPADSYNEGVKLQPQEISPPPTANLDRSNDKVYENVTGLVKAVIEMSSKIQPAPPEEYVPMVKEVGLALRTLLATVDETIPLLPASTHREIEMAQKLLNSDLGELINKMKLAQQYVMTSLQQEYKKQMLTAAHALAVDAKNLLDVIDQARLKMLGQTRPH
D1 mod: allosteric modulators of human D1 dopamine receptor. P21728. HEK293 D1, CRE-luciferase, dopamine EC30 potentiation; actives deviate in either direction. B-score at 10 µM. actives 5.9% (n = 58,000);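 active = luminescence count or its row- and column-corrected plate score outside the 99.7% band of the plate's sample wells, on either side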
CD11b adhes enh: increases human CD11b/CD18 adhesion to fibrinogen | AID 1499 | actives 0.07% (n = 93,000) | K562 CD11b/CD18 adhesion to fibrinogen, ATPlite luminescence | activation, % at 10 µM | P05107+P11215;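 active = 10 µM primary screen giving 50% or more activity, confirmed by 40% or more on retest at that dose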
Mac1 fbg inh: inhibitors of human CD11b/CD18 binding to fibrinogen; K562 CD11b/CD18 adhesion to fibrinogen, ATPlite luminescence; Mn2+ added to activate the integrin; inhibition, % at 10 µM; actives 0.54% (n = 93,000); AID 1497;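 active = primary inhibition of 50% or more at 10 µM, then 40% or more on retest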
D1 PAM confirm: D1 receptor (human) allosteric modulation, confirmed. shares compounds with D1 mod. HEK293 D1 CRE-luciferase, dopamine EC30 potentiation; stronger effect = higher value. luminescence at 10 µM. actives 88% (n = 2,200). AID 642;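 active = luminescence in either of two replicates above the same-plate mean plus 3 SD of the low-dose dopamine control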
D1 ag no DA: activates D1 CRE-luciferase signal without dopamine present; shares compounds with D1 mod; HEK293 D1 CRE-luciferase, luminescence, no dopamine; stronger effect = higher value; luminescence at 10 µM; actives 0.8% (n = 1,900); AID 646; in the data active = luminescence above about 3900
Isoprot counter: counter-screen for D1 modulators: isoproterenol response in HEK293 cells | HEK293 D1 CRE-luciferase, isoproterenol EC30 counter-screen | shares compounds with D1 mod | actives 63% (n = 2,200) | calls only at 10 µM | AID 647;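 active = luminescence in either replicate above plate mean of wells with a partly effective reference agonist dose plus 3 SD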;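 also: isoproterenol raises cAMP through native beta-adrenoceptor Gs so signal bypasses D1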
A number is an active result; i = inactive; nt = no result shown; + = active, no number.

SMILES | PTK2B oligo ant | hDAT+cocaine | FAK blocker | D1 mod | CD11b adhes enh | Mac1 fbg inh | D1 PAM confirm | D1 ag no DA | Isoprot counter
CC(C)CNc1oc(-c2ccc(F)cc2)nc1C#N | nt | i | i | 13 | i | i | 14732 | i | +
C=CCNc1sc(C(=O)c2cccs2)c(N)c1C#N | i | i | nt | 16 | nt | nt | 22248 | i | +
CCOC(=O)CSc1nc2sc3c(c2c(=O)n1CC)CC(C)(C)OC3 | i | i | i | 5.9 | nt | nt | 8088 | i | +
CCn1c(SCC(=O)Nc2ccc3c(c2)OCO3)nc2ccccc21 | i | i | i | nt | nt | nt | nt | nt | nt
N#C/C(C(=O)N1CCOCC1)=C1/SC=C(c2ccccc2)N1c1ccccc1 | nt | nt | i | i | nt | nt | nt | nt | nt
CC(=O)OCC(=O)c1c[nH]c2ccccc12 | nt | i | nt | nt | nt | nt | nt | nt | nt
Cc1ccc(CNC(=O)CSc2nc3ccccc3c3nc(C)nn23)cc1 | nt | i | i | nt | i | i | nt | nt | nt
CCCNC(=O)c1cccc(C(F)(F)F)c1 | i | i | i | nt | i | i | nt | nt | nt
CCOC(=O)CSc1nc2c(sc(=S)n2Cc2ccco2)c(=O)n1-c1ccccc1 | i | i | i | 4.47 | nt | nt | 8252 | i | i
CC1CCCCN1CCNC(=O)c1cnn2ccccc12 (configuration not stated) | nt | i | i | i | i | i | nt | nt | nt
O=C(CSc1n[nH]c(-c2ccccc2Br)n1)NCCN1C(=O)CSC1=O | nt | nt | nt | nt | i | i | nt | nt | nt
Cc1nn(CCC(=O)O)c2nc(-c3cccnc3)cc(C(F)(F)F)c12 | i | i | i | 5.38 | i | i | 8896 | nt | i
Cc1ccc(CNc2nc3ccccc3n3nnnc23)cc1 | i | i | nt | 3.4 | i | i | 15516 | i | i
COc1ccc(N2CCN(Cc3nc(N)nc(N4CCCc5ccccc54)n3)CC2)cc1 | i | i | i | 5.7 | i | i | 13244 | i | +
CCOc1ccccc1OCC(=O)NN1Cc2ccccc2C1=N | i | i | i | nt | i | i | nt | nt | nt
Cc1ccc(S(=O)(=O)NCC(=O)NCc2ccncc2)cc1 | i | i | i | nt | nt | nt | nt | nt | nt
N#Cc1c(SCC(N)=O)nsc1SCc1ccccc1Cl | i | i | i | 5.62 | nt | nt | 5884 | nt | +
CC(C)n1c(SCC(=O)Nc2ccc3c(c2)OCO3)nc2c1c(=O)n(C)c(=O)n2C | i | i | i | 9.12 | i | i | 7904 | i | +
CCOCCOC(=O)C1=C(C)Nc2ccc(C)cc2S1 | i | i | nt | 3.9 | i | i | 7892 | i | i
COC(=O)/C(=C1/Oc2cc3c(cc2S1)OCO3)C(F)(F)F | i | i | nt | 3.37 | i | i | 11868 | i | i
O=C(Nc1ccc(N2CCN(C(=O)c3ccccc3)CC2)c(Cl)c1)c1ccc(Br)o1 | i | i | i | i | i | i | nt | nt | nt
CCN(CC)C(=O)CSc1nnc(-c2cccs2)n1Cc1ccco1 | i | i | i | i | i | i | nt | nt | nt
O=C(CSCc1ccccc1)Nc1ccc(F)c(F)c1 | nt | nt | nt | nt | i | i | nt | nt | nt
Cc1cc(C)nc(SCC(=O)N2CCCCC2)n1 | i | i | i | 2.88 | i | i | 5424 | i | i
CCOC(=O)c1c(-c2ccncc2)csc1N | i | i | i | 6.8 | i | i | 14984 | i | i
SMILES | PTK2B oligo ant | hDAT+cocaine | FAK blocker | D1 mod | CD11b adhes enh | Mac1 fbg inh | D1 PAM confirm | D1 ag no DA | Isoprot counter
Cn1c(NCCCN2CCOCC2)nc2c1c(=O)n(Cc1ccc(Cl)c(Cl)c1)c(=O)n2C | i | i | i | i | i | i | nt | nt | nt
COc1cc(O)c(C(CC(=O)N2CCOCC2)c2cc(OC)c(OC)c(OC)c2)c(OC)c1 (configuration not stated) | nt | i | nt | nt | nt | nt | nt | nt | nt
CCOc1ccccc1C(=O)N1CCN(c2cccc(Cl)c2)CC1 | i | i | i | 5.6 | nt | nt | 10528 | i | +
COC(=O)Cn1cnc2c(C#N)c3n(c2c1=O)CCCCC3 | i | i | i | i | i | i | nt | nt | nt
CNC(=O)NC(=O)CSc1nc2cc(C(=O)OC)ccc2c(=O)n1-c1ccccc1 | i | i | i | i | i | i | nt | nt | nt
Cc1cc(C)nc(SCC(=O)N/N=C/c2cc(C)n(-c3ccccc3C)c2C)n1 | i | nt | nt | nt | nt | nt | nt | nt | nt
CCOC(=O)c1nn(-c2ccccc2)c(C#N)c1NC(=O)c1nn(CC)cc1Br | -3.5 | i | i | 4.3 | i | i | 8684 | nt | +
COCCCNc1nc2ccccc2nc1NS(=O)(=O)c1cccs1 | i | i | i | 2.78 | i | i | 10820 | i | i
COc1ccccc1-n1c(=O)[nH]c2c(C(N)=O)nc(CC(C)C)nc21 | nt | i | i | 5.9 | i | i | 9424 | i | i
COc1ccc(Nc2nc(N)nc(C(F)(F)F)n2)c(OC)c1 | i | i | i | 4.24 | i | i | 11048 | i | +
Cn1c(=O)c(=O)n(C)c2cc(S(=O)(=O)N3CCN(c4cccc(C(F)(F)F)c4)CC3)ccc21 | i | i | i | i | i | i | nt | nt | nt
COc1ccc(CN2CCCCC2C(=O)Nc2ccc(OC)c(OC)c2)cc1OC (configuration not stated) | i | i | i | 7.2 | i | i | 14900 | i | +
COc1ccc(-c2[nH]ncc2Oc2ccccc2OC)c(O)c1 | i | i | i | i | i | i | nt | nt | nt
COc1ccccc1-c1nnc(SCC(=O)N2CCC(C)CC2)o1 | i | i | i | 3.1 | i | i | i | nt | i
O=S(=O)(Nc1nc(CN2CCOCC2)nc2sc3c(c12)CCCC3)c1cc(F)ccc1F | i | i | i | i | i | i | nt | nt | nt
Cc1sc(NC(=O)C2CC=CCC2C(=O)O)c(C(=O)OC(C)C)c1C (configuration not stated) | i | i | i | nt | i | i | nt | nt | nt
COc1cc(NC(=O)c2ccco2)c(OC)cc1NC(=O)c1cc(OC)c(OC)c(OC)c1 | i | i | i | i | i | i | nt | nt | nt
N#CC1=C(N)C(C#N)(C#N)C(c2ccc[nH]2)C2CCCC=C12 (configuration not stated) | i | i | i | 2.81 | i | i | i | i | i
O=C1CC(c2ccccc2)C(C(=O)O)N1 (configuration not stated) | nt | i | i | 14.9 | i | i | i | nt | i
O=C(CC(=O)N1CCN(c2ccccn2)CC1)Nc1ccc2nc3n(c(=O)c2c1)CCCCC3 | nt | i | i | i | i | i | nt | nt | nt
